# Results filed as inconclusive are left out. Where a call stands in place of a potency, no number is given. Unmarked numbers belong to inactive results. Active and inactive are the calls of the source. The call rests on the fitted dose curve; in most records, active means well fitted curve in the direction sought with a large enough effect; inconclusive means small, poorly fitted or top-dose-only effect, or another doubt; inactive means no such curve, though single readings can be large; an effect the other way counts as inactive or inconclusive.
# Key:
# [1] = system: Hek293T; experiment: Primary qHTS to identify gynecologic anti-cancer compounds using libraries of approved drugs and bioactive compounds (AID 1345084); settings: Gynecologic cancer cell panel viability, ATPlite luminescence, 48 h, control line for the selectivity index; series mostly up to 57.5 µM; further: nearly all actives have a fitted effect of over 55% in size
# Summary of the method: (§1)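 Cells, 1,000 per well, plated 16 h, then exposed 48 h at 37 C to compounds. Viability by ATPlite luminescence after 15 min at room temperature.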
# [2] = system: JEG-3; experiment: as above; settings: Gynecologic cancer cell panel viability, ATPlite luminescence, 48 h; series mostly up to 57.5 µM
# Summary of the method: as §1
# [3] = system: OV90; experiment: as above; settings: Gynecologic cancer cell panel viability, ATPlite luminescence, 48 h; series mostly up to 57.5 µM
# Summary of the method: as §1
# [4] = system: PA-1; experiment: as above; settings: Gynecologic cancer cell panel viability, ATPlite luminescence, 48 h; series mostly up to 57.5 µM
# Summary of the method: as §1
# [5] = system: SKOV3; experiment: as above; settings: Gynecologic cancer cell panel viability, ATPlite luminescence, 48 h; series mostly up to 57.5 µM
# Summary of the method: as §1
# [6] = system: Tov-21-G; experiment: as above; settings: Gynecologic cancer cell panel viability, ATPlite luminescence, 48 h; series mostly up to 57.5 µM
# Summary of the method: as §1
# [7] = system: Tov112D; experiment: as above; settings: Gynecologic cancer cell panel viability, ATPlite luminescence, 48 h; series mostly up to 57.5 µM
# Summary of the method: as §1
# [8] = Drug repurposing screens with cells derived from glioblastoma tumor samples (AID 1345199); settings: GBM patient neurospheres viability, ATP luminescence, 48 h; further: nearly all actives have a fitted effect of over 40% in size
# Summary of the method: (§2)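 Four patient lines of CD133+ GBM neurospheres were screened at several concentrations; hits were retested in those lines plus three slower-growing GBM lines, using 48-hour treatment and ATP-based viability.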
# [9] = system: astro; experiment: as above; settings: viability, ATP luminescence, 48 h; series mostly up to 45.9 µM
# Summary of the method: as §2
# [10] = at 45.9 µM (top of the series), tumour line B
# [11] = at 45.9 µM (top of the series), tumour line D
# [12] = at 46.1 µM (top of the series), tumour line C
# [13] = at 20 µM (top of the series), tumour line C
# [14] = at 21.2 µM (top of the series), tumour line B
# [15] = at 21.2 µM (top of the series), tumour line D
# [16] = at 21.3 µM (top of the series), tumour line A
# [17] = at 46 µM (top of the series), tumour line A
# Potency means the concentration at half of the fitted maximal effect.
SMILES,Potency [1],Potency [2],Potency [3],Potency [4],Potency [5],Potency [6],Potency [7],"activity, negative = cell killing [8, 10] [%]","activity, negative = cell killing [8, 11] [%]",Potency [9],Potency ([8]; tumour line A),"activity, negative = cell killing [8, 12] [%]","activity, negative = cell killing [8, 13] [%]","activity, negative = cell killing [8, 14] [%]","activity, negative = cell killing [8, 15] [%]","activity, negative = cell killing [8, 16] [%]","activity, negative = cell killing [8, 17] [%]",Potency ([8]; tumour line D)
CC(C)Nc1cccnc1N1CCN(C(=O)c2cc3cc(NS(C)(=O)=O)ccc3[nH]2)CC1,inactive,inactive,inactive,inactive,inactive,inactive,inactive,-14.1,0.603,inactive,,,,,,,,
C#C[C@]1(O)CC[C@H]2[C@@H]3[C@H](C)CC4=C(CCC(=O)C4)[C@H]3CC[C@@]21C,inactive,inactive,inactive,inactive,inactive,inactive,inactive,-14.2,,inactive,31.6 µM (active),,,,,,,
COc1ccc(/C=N/NC(=O)c2ccncc2)cc1OC,inactive,inactive,inactive,inactive,inactive,inactive,inactive,-3.24,-6.28,inactive,,-25,,,,,,
COc1cc(C(=O)N2CCCCCCC2)cc(OC)c1OC,inactive,inactive,inactive,inactive,inactive,inactive,inactive,-16.1,-20.1,inactive,,,,,,,,
CCCCCCCCCCCCCCCCO,inactive,inactive,inactive,inactive,inactive,inactive,inactive,-2.36,5.55,inactive,,3.59,,,,,,
CCNC(=O)/C=C/c1cccc(Br)c1,inactive,inactive,inactive,inactive,inactive,inactive,,-10.7,-16,inactive,,-17.6,,,,,,
C#C[C@]1(OC(C)=O)CC[C@H]2[C@@H]3CCC4=C/C(=N/O)CC[C@@H]4[C@H]3CC[C@@]21CC,inactive,inactive,inactive,inactive,inactive,,,,,,8.91 µM (active),-21.9,,,,,,
CCOC(=O)[C@@](C)(N)Cc1ccc(O)c(O)c1,inactive,inactive,inactive,inactive,,inactive,inactive,,,inactive,,,-6.91,-8.87,-6.68,-12.3,,
CCCCNC(=O)NS(=O)(=O)c1ccc(N)cc1,inactive,inactive,inactive,inactive,,inactive,inactive,-8.59,11,inactive,,-25.7,,,,,-6.54,
CC(=O)NC(=O)c1ccccc1O,inactive,inactive,inactive,inactive,,inactive,inactive,-6.43,-8.37,inactive,,-17.7,,,,,-24.9,
C[C@H]1[C@H]2CC[C@H]3[C@@H]4CC=C5C[C@@H](N(C)C)CC[C@]5(C)[C@H]4CC[C@]23CN1C,inactive,inactive,15.8 µM (active),inactive,,,inactive,0.435,,inactive,,-23.5,,,,,,
Cc1cccc(C)c1NC(=O)CN1CCCCCC1,inactive,inactive,inactive,inactive,,inactive,inactive,-3.5,-16.9,inactive,35.5 µM (active),-16.8,,,,,,
CNCCc1ccccn1,inactive,inactive,inactive,inactive,,inactive,inactive,,,inactive,,,-4.84,-4.42,-9.97,,,
CCc1oc2ccccc2c1C(=O)c1cc(Br)c(O)c(Br)c1,inactive,inactive,inactive,inactive,,inactive,inactive,,,28.2 µM (active),,-6.19,,,,,-39.6,35.5 µM (active)
CC(C)(C)NC[C@H](O)COc1cccc2c1CCCC2=O,inactive,inactive,inactive,inactive,,inactive,inactive,,,inactive,,,5.11,-13.9,-6.37,-24.3,,
CCCN(CCc1cccs1)[C@H]1CCc2c(O)cccc2C1,inactive,inactive,inactive,inactive,,inactive,inactive,,,inactive,,,,,,,,
COc1ccc(C(Cl)=C(c2ccc(OC)cc2)c2ccc(OC)cc2)cc1,inactive,inactive,inactive,inactive,,inactive,inactive,-6.95,,inactive,11.2 µM (active),2.89,,,,,,
Nc1ccc(C(=O)NCC(=O)O)cc1,inactive,inactive,inactive,inactive,,inactive,inactive,,,inactive,,,,-7.61,-13.9,-13.3,,
N#C/C(=C1\SCC(c2ccccc2Cl)S1)n1ccnc1 (stereo not given),inactive,inactive,inactive,inactive,,inactive,inactive,-11.6,-27.3,inactive,10 µM (active),0.133,,,,,,
